SMILES strings stand for the structures. Records with an inconclusive call do not appear. Activity calls are given as the source filed them. How the source made its calls: active means hit-call score of the fitted dose curve at least 0.9, where 1 is the maximum; inconclusive means response in the unintended direction; inactive means score below 0.9.

This is an account of results in PubChem BioAssay (EPA / NIEHS).

For this assay, the target named is bovine Gamma-Aminobutyric Acid Type A Receptor BDZ, alpha 1 site (GABARa1), GABRA1 (gene 780973) (UniProt P08219). Nature of the assay: NVS_LGIC_bGABARa1: NovaScreen (NVS) Ligand-Gated Ion Channel Assay for bovine Gamma-Aminobutyric Acid Type A Receptor BDZ, alpha 1 site (GABARa1) (AID 2283321). The procedure: NVS_LGIC_bGABARa1 is a biochemical, single-readout assay that uses extracted gene-proteins from Bovine cortical membranes in a tissue-based cell-free assay. Measurements were taken 0.75 hour after chemical dosing in a 48-well plate.NVS_LGIC_bGABARa1 is one of one assay component(s) measured or calculated from the NVS_LGIC_bGABARa1 assay. It is designed to make measurements of radioligand binding, a form of binding reporter, as detected with scintillation counting signals by Filter-based radiodetection technology.Data from the assay component NVS_LGIC_bGABARa1 was analyzed into 1 assay endpoint. This assay endpoint, NVS_LGIC_bGABARa1, was analyzed in the positive analysis fitting direction relative to DMSO as the negative control and baseline of activity. Using a type of binding reporter, loss-of-signal activity can be used to understand changes in the binding as they relate to the gene GABRA1. Furthermore, this assay endpoint can be referred to as a primary readout, because the performed assay has only produced 1 assay endpoint. To generalize the intended target to other relatable targets, this assay endpoint is annotated to the ion channel intended target family, where the subfamily is ligand-gated ion channel.
Sequence of bovine Gamma-Aminobutyric Acid Type A Receptor BDZ, alpha 1 site (GABARa1), GABRA1 (gene 780973) (P08219 whole entry, looked up): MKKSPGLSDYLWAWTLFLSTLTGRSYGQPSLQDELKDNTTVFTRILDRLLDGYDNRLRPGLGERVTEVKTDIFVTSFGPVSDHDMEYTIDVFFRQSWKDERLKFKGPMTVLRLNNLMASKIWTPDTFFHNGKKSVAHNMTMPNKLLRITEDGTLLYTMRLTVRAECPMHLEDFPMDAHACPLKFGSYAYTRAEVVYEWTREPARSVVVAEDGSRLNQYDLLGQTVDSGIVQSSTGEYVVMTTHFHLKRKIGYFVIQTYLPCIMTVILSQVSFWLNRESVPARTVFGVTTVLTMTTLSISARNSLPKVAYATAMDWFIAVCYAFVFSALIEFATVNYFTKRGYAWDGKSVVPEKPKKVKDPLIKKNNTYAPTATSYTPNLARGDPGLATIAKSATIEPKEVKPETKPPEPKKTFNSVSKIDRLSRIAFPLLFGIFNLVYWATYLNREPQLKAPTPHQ
Binding assays used specific radioligands (tritiated, iodinated) with non-radioactive competitive displacement ligands in agonist or antagonist protocols (as indicated) and various reference compounds and inhibitors to titrate specific binding to receptors and transporters. Most enzyme assays (CYPs, kinases, phosphatases, proteases, HDACs) used recombinant protein and specific substrates (fluorescence mostly, some colorimetric and radioactive) and inhibitors, followed by a biochemical separation of substrate and product. All assays for the biochemical HTS were initially run in duplicate at a single concentration (10 uM for CYP450 assays and 25 uM for all others). Assay-chemical combinations meeting a pre-defined threshold (e.g., 30% inhibition and other criteria defined below) were then run in singleton concentration-response format with maximum concentration of 20 uM for CYPs and 50 uM for all others. Each assay was run with positive and negative controls, and concurrent controls on every plate. The follow-up (secondary) screen tested active chemical-pairs in concentration series, as well as a few additional assays not tested in the primary screen, some selected negative inactives, and several cases re-run in the concentration series for confirmatory purposes.
What is called AC50 is the concentration at which the activity in the assay is half-maximal. As to `C#C[C@]1(O)CC[C@H]2[C@@H]3CCC4=CC(=O)CC[C@@H]4[C@H]3CC[C@@]21CC`, the half-maximal activity concentration (AC50) is 2.23 µM (active). With `C1=CCCC=CCCC=CCC1`, the molecule was called inactive. For `Cc1cc(SC2=C(O)C[C@@](CCc3ccc(N)cc3)(C(C)C)OC2=O)c(C(C)(C)C)cc1CO`, the AC50 was 22.6 µM (active). As for `Nc1nc(N)c2nc(CNc3ccc(C(=O)N[C@@H](CCC(=O)O)C(=O)O)cc3)cnc2n1`, the result was inactive.

Consider `C#C[C@]1(O)CC[C@H]2[C@@H]3CCC4=CC(=O)CC[C@@H]4[C@H]3CC[C@@]21C`, for which the AC50 is 1.27 µM (active).

On to `CCOc1ccc2[nH]cc(C(=O)NCc3ccccc3)c(=O)c2n1`, for which the molecule was called inactive. Take `CNCc1ccc(NC(=O)c2c[nH]c3c2C(=O)CCC3)cc1`: the AC50 is 0.0626 µM (active). For `NC(=O)N1c2ccccc2C=Cc2ccccc21`, the result was inactive. Still for that read-out and setting: the value for `CCn1nc(C)c2c1C(=O)NCC(c1ccc(O)cc1)=N2` was “inactive”. Take `CCCCOC(=O)c1ccc(O)cc1`: the AC50 was 35.1 µM (active). On to `NC(=O)N(O)[C@@H]1C=C[C@H](Oc2cccc(Oc3ccc(F)cc3)c2)C1`, for which the call was inactive. Turning to `O=C(OCCOCCOC(=O)c1ccccc1)c1ccccc1`, the AC50 is 1.4 µM (active). Regarding `COc1nc(C)nc(NC(=O)NS(=O)(=O)c2ccccc2OCCCl)n1`, the molecule was called inactive.

On to `CCOC(=O)C(C)(C)Oc1ccc(Cl)cc1`, for which the AC50 is 25 µM (active). The same measure, in the same setting: the value for `NC(=Nc1ccccc1)Nc1ccccc1` was 21.8 µM (active).

Consider `NC(=O)Cn1c(=O)cc(CCN2CCN(c3nccc4sccc34)CC2)c2ccc(F)cc21`, for which the AC50 was 4.48 µM (active). For `COCc1nnc(-c2ccc[n+]([O-])c2)n1-c1c(Cl)c(Cl)cc2[nH]c(=O)c(=O)[nH]c12`, the call was inactive.

For `CCC(C)N(C)C(=O)c1cc2ccccc2c(-c2ccccc2Cl)n1` (stereo not drawn), the AC50 was 10.2 µM (active). In the case of `COC(=O)CSc1cc(N=c2sc(=O)n3n2CCCC3)c(F)cc1Cl`, the molecule was called inactive. As to `CCSC(=O)N(CC(C)C)CC(C)C`, the call was inactive. Regarding `CN(C[C@@H](CC[N+]12CCC(C3CCCCC3)(CC1)CC2)c1ccc(Cl)c(Cl)c1)C(=O)c1cc(C(F)(F)F)cc(C(F)(F)F)c1`, the outcome was inactive. Turning to `CCCCCCCCCC(=O)O`, the AC50 is 19.7 µM (active). As for `Cn1cnc([N+](=O)[O-])c1Sc1ncnc2nc[nH]c12`, the result was inactive. As to `Cc1[nH]nc2c1N=C(c1ccccc1Cl)c1cc([N+](=O)[O-])ccc1N2`, the AC50 is 2.29 µM (active).

In the case of `Clc1cc(Cl)c(Cl)cc1Cl`, the molecule was classed as inactive. For the molecule `COc1cccc(-c2ccc(/C=C\CN3CCCCCC3)cc2Cl)c1`, the AC50 was 11.7 µM (active). With `CC[C@H](C)[C@@H](C(=O)O)n1sc2ccccc2c1=O`, the call was inactive.

With `CCN(CC)CCNc1ccc(CNC=O)c2sc3ccc(OC)cc3c(=O)c12`, the outcome was inactive.

In the case of `c1ccc2[nH]c(-c3cscn3)nc2c1`, the molecule was called inactive.

For the molecule `CN(C)CCCN1c2ccccc2Sc2ccc(Cl)cc21`, the outcome was inactive.

For `CC(C)(c1ccc(O)cc1)c1ccc(O)cc1`, the result was inactive. On the same count and under the same terms, the value for `CCCCc1ccc2c(n1)[C@@H](c1ccc(OC)cc1C[C@H](C)C(=O)O)[C@H](C(=O)O)[C@H]2c1ccc2c(c1)OCO2` was “inactive”.

As to `C/C=C/C=C/C(=O)O`, the AC50 was 20.9 µM (active).
